The list is not random: actives were taken first. Their share in the collection is about 21%.
CHX counter: counter-screen hit for Shiga toxin inhibitors, cycloheximide; cell reporter, cycloheximide protein synthesis inhibition counterscreen; max response, %; 12% of 300,000 active; AID 2314; in the data active = max response mostly above about 13%, no sharp cut-off; inactive = mostly below about 14%; note: read at 38.3 µM for the half of the compounds with a filed dose
NS1 function inh: inhibitors of influenza NS1 protein function | 0.4% of 270,000 active | Potency, µM (titrated, usually from 46.1 µM) | AID 2326; calls by dose curve; note: actives are rising curves; nearly all actives have a fitted effect of over 50% in size
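A cell-based growth assay was used: compounds that relieve NS1-induced slow growth of budding yeast raise OD600. Assay medium was yeast nitrogen base with ammonium sulphate and -URA supplement, pH 6.0, with 2% galactose.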
Shiga toxin inh: blocks Shiga toxin action in Vero cells. AID 2315. 9.2% of 290,000 active. inhibition, % at 38.7 µM. Vero cells, Shiga toxin protein synthesis inhibition reporter; in the data active = inhibition mostly above about 28%, no sharp cut-off; inactive = mostly below about 43%
Pf growth 96h: P. falciparum growth inhibition at 96 hours | 6.9% of 320,000 active | P. falciparum luciferase reporter growth, 96 h | Potency, µM (series often up to 28.7 µM), actives largely listed as inhibitors
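Parasite growth measured via integrated firefly luciferase reporter in P. falciparum. Infected erythrocytes at 2% hematocrit, 0.05% parasitemia final were treated 96 hours at 37 C under 5% CO2, and luminescence was read.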
Pf growth 48h: P. falciparum growth inhibition at 48 hours (one generation); P. falciparum luciferase growth in erythrocytes, 48 h; Potency, µM (doses to about 28.7 µM), actives largely listed as inhibitors; 5.9% of 310,000 active; AID 504832
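Compounds are pin-transferred into medium, infected erythrocytes (2% hematocrit, 0.1% parasitemia final) are added, and plates sit one parasite generation at 37 C in 5% CO2. Detection reagent is then added and luminescence measured.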
Large screens that a line does not name were inactive. Unless noted, calls come from the whole dose curve; as a rule, active = well fitted inhibition curve with a large enough effect; inconclusive = small, poorly fitted or top-dose-only effect, or another doubt; inactive = no such curve, though single readings can be large or run the other way.

COc1cccc(NC(=O)NC2CCCCC2C)c1 (centres undefined)	none
CCn1cc(C(=O)Nc2ccc(C)c([N+](=O)[O-])c2)cn1	Shiga toxin inh active
O=C(c1nn(Cc2ccccc2)c(=O)c2ccccc12)N1CCc2ccccc2C1	none
CSc1ccccc1NC(=O)COc1ccc(S(=O)(=O)N2CCCC2)cc1	Pf growth 96h inconclusive, Pf growth 48h 13.1µM
COc1ccc(NC(=O)Nc2ccccn2)cc1OC	CHX counter 34, Shiga toxin inh 62
COc1ccccc1CNC(=O)CN(c1ccc(C)cc1)S(=O)(=O)c1c(C)nn(C)c1C	Pf growth 96h 4.15µM, Pf growth 48h inconclusive
Cn1c(=O)c2c(nc(CN3CCc4ccccc4C3)n2Cc2ccccc2F)n(C)c1=O	Pf growth 96h inconclusive, Pf growth 48h 4.7µM (no result: NS1 function inh)
CCOC(=O)N1CCN(C(=O)c2ccc3c(=O)n(-c4ccccc4F)c(=S)[nH]c3c2)CC1	Pf growth 48h inconclusive (no result: NS1 function inh)
COc1cc(C2C3=C(CC(C)(C)CC3=O)OC(N)=C2[N+](=O)[O-])ccc1O (centres undefined)	Pf growth 96h inconclusive
Cc1cc(C)cc(NC(N)=S)c1	none
COc1ccccc1CNC(=O)CN(C)Cc1ccc(SC)cc1	Pf growth 96h inconclusive, Pf growth 48h inconclusive
Cc1cc(C(=O)NC(C)c2ccncc2)cs1 (centres undefined)	none
C=CCn1c(C)nnc1SCC(=O)N1CCN(S(=O)(=O)c2ccccc2)CC1	Pf growth 48h inconclusive
CCOC(=O)C1CCN(C(=O)CCc2c(C)nc3cc(-c4ccc(OC)cc4OC)nn3c2C)CC1	Pf growth 96h inconclusive, Pf growth 48h 13.1µM (no result: NS1 function inh)
Cc1nc(S/C(=C/c2ccc(-c3ccc(Cl)cc3)o2)C(=O)O)n[nH]1	Pf growth 96h inconclusive (no result: Pf growth 48h)
CC(C)OC(=O)NCCOC(=O)Nc1ccc(Cl)c(Cl)c1	Pf growth 48h inconclusive
CCCCC(CC)C(=O)Nc1cc(C(=O)NCCC)ccc1N1CCC2(CC1)CC(c1ccccc1)=NO2 (centres undefined)	NS1 function inh inconclusive, Pf growth 96h 1.47µM
C/C(CC(=O)Nc1cc(C)ccn1)=N\NC(=O)c1cccc(F)c1	CHX counter 31.4, Shiga toxin inh 110.3
CC1CC(C)CN(CC(=O)Nc2ccc3c(c2)OCCO3)C1 (centres undefined)	CHX counter 47.7, Shiga toxin inh 74.2
CCCCN1C(Nc2ccccc2)=NC[C@@H]1Cc1ccccc1	Pf growth 48h inconclusive (no result: CHX counter, NS1 function inh, Shiga toxin inh)
COc1ccc(N2CCN(C(=O)c3ccc(NS(=O)(=O)c4ccc(F)cc4)cc3)CC2)cc1	Pf growth 96h inconclusive
CCN(CC)S(=O)(=O)c1ccc(NCc2ccccc2)nc1	none
CC(=O)c1ccc(NC(=O)CN2CCCC2)cc1	CHX counter 27, Shiga toxin inh 28, Pf growth 96h inconclusive
CCN(CC)C1CCN(C(=O)CCn2nnnc2CN2CCOCC2)C1 (centres undefined)	none
Cc1nc(NCc2ccc3c(c2)OCO3)c2oc3ccccc3c2n1	none
O=C(c1cc2ccccc2oc1=O)N(Cc1cccc(Br)c1)C1CCS(=O)(=O)C1 (centres undefined)	CHX counter 15.4
COC(=O)C(NC(=O)CCc1c(C)nc2ncnn2c1C)C(C)C (centres undefined)	Pf growth 96h 13.1µM
O=C(O)CSCc1nc2ccccc2[nH]1	none
CC(C)C(c1nnnn1Cc1ccc(F)cc1)N1CCN(c2ccc(O)cc2)CC1 (centres undefined)	Pf growth 96h inconclusive, Pf growth 48h inconclusive
Cc1sc(NC(=O)c2c(F)cccc2F)nc1-c1ccccc1	Pf growth 96h inconclusive
c1ccc(CSc2ncnc3c2cnn3-c2ccccc2)cc1	none
Cc1cnc(NC(=O)CSC(=S)N2CCOCC2)s1	none (no result: NS1 function inh)
O=C(NCc1cccs1)C1CC(c2ccc(F)cc2)=NO1 (centres undefined)	CHX counter 28.3, Shiga toxin inh 48.7, Pf growth 96h inconclusive (no result: NS1 function inh)
COC(=O)CCC(=O)OC1(C)C(=O)C=C2C=C(C3CC3)N(C3CCCC3)C=C2C1=O (centres undefined)	Pf growth 96h 7.38µM, Pf growth 48h inconclusive
Cc1nn(C)c(C)c1CNC(=O)Nc1cccc(Cl)c1C	CHX counter 32 (no result: NS1 function inh)
Cc1oc(-c2ccccc2Cl)nc1CS(=O)CC(=O)N1CCN(c2ccccc2)CC1 (centres undefined)	Pf growth 96h inconclusive
COc1ccccc1CN1CC(C(=O)N(C)Cc2ccc(C)o2)CCC1=O (centres undefined)	CHX counter 22
CCOc1ccc(N(CC(=O)NN=C2CCN(C)CC2)S(=O)(=O)c2ccc(Br)cc2)cc1	NS1 function inh inconclusive, Pf growth 96h 14.7µM
COc1ccccc1N(CC(=O)NC1CCCC1)C(=O)c1cnn(C(C)C)c1	CHX counter 28.3, Shiga toxin inh 56.2
CCOC(=O)N1CCN(S(=O)(=O)c2ccc(C(=O)N(CCCN(C)C)c3nc4ccc(Cl)cc4s3)cc2)CC1	Pf growth 48h inconclusive
CC(C)=CCN1CCN(Cc2cccn2-c2nccs2)CC1CCO (centres undefined)	Pf growth 96h 10.4µM

Assay outcomes (PubChem BioAssay)
